Source: PubChem BioAssay (National Center for Advancing Translational Sciences (NCATS))
Compounds with a hit are over-represented: about 9.2% of the library has one in this group of screens.
HTT cytoprotect – cytoprotection in Huntington HTT-Q103 PC12 cell model; PC12 HTT-Q103 induced, cytoprotection, ATP luminescence, 40 h; Potency, µM (top dose mostly 56.4 µM), without a hit: cytoprotection (ATP increase), hits mostly activators; 230,000 compounds, 0.14% hits; AID 1471; active = well fitted curve in the direction sought with a large enough effect; inconclusive = small, poorly fitted or top-dose-only effect, or another doubt; inactive = no such curve, though single readings can be large; an effect the other way counts as inactive or inconclusive; also: % of control where 0% means no effect; nearly all actives have a fitted effect of over 45% in size
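Stable PC12 Q103-GFP cells in serum-supplemented, phenol red-free DMEM; induction by tebufenozide at 100 nM final; compound dose series; cell viability quantified luminescently from ATP.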
JMJD2E inh – blocks human JMJD2E demethylase activity. AID 2147. Potency, µM (highest dose often 57.1 µM), for inactives: top-dose activity change, negative = inhibition, actives largely listed as inhibitors. JMJD2E catalytic domain, FDH-coupled NADH fluorescence (FDH is formaldehyde dehydrogenase). 230,000 compounds, 1.6% hits. B2RXH2;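 also: 0% = wells with enzyme and -100% = buffer wells without enzyme; nearly all actives have a fitted effect of over 50% in size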
Target sequence (B2RXH2 1-337 limits assumed): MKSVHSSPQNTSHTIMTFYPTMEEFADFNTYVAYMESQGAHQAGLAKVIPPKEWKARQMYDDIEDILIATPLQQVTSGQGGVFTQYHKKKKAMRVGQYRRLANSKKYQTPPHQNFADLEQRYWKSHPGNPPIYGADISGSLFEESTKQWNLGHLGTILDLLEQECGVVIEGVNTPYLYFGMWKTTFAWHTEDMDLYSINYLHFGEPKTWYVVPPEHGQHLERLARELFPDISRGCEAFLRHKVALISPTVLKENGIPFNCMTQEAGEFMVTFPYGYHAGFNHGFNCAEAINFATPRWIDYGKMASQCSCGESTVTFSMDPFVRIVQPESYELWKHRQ
HPGD inh – blocks human HPGD enzyme activity. P15428. purified HPGD, NADH fluorescence kinetic, PGE2 substrate. Potency, µM, without a hit: at the top dose activity change, negative = inhibition, actives largely listed as inhibitors. 150,000 compounds, 4.3% hits. AID 894; also: % is scaled to controls: 0 for no effect and ±100 for the full control effect
Target sequence (P15428 whole entry, looked up): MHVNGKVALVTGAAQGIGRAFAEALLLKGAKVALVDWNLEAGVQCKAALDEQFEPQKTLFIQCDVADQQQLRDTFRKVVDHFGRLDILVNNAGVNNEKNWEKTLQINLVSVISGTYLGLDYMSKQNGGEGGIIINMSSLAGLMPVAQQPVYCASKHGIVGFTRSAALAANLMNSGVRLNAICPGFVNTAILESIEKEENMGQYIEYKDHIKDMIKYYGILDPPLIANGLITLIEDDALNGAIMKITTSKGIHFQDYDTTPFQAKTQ
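NADH formation kinetics: reaction with 30 uM PGE2 and 1 mM NAD+ (final), 20 nM enzyme, Tris-HCl pH 8 with Tween 20, after 15 min compound preincubation at room temperature. Fluorescence change, last versus first of five reads.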
HttQ103 aggreg – reduces HttQ103-GFP aggregates in PC12 cells | PC12 HttQ103-GFP aggregates, Acumen cytometry, 40 h | Potency, µM (series often up to 46.1 µM), without a hit: at the highest dose activity change, negative = inhibition, usual class: inhibitors | 220,000 compounds, 1.1% hits | AID 1688; active = well fitted curve in the direction sought with a large enough effect; inconclusive = small, poorly fitted or top-dose-only effect, or another doubt; inactive = no such curve, though single readings can be large; an effect the other way counts as inactive or inconclusive; also: % is scaled to controls: 0 for no effect and ±100 for the full control effect; nearly all actives have a fitted effect of over 60% in size
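PC12 cells stably carrying ecdysone-inducible HTT exon 1 Q103–GFP were induced with tebufenozide (100 nM final) and treated with library compounds in titration. GFP aggregates in lysates were counted by laser scanning cytometry.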
Lamin A splicing – LMNA splicing modulation; 200,000 compounds, 0.01% hits; Potency, µM (top dose mostly 46.1 µM), for inactives: top-dose ratio change, negative = inhibition, usual class: inhibitors; HeLa LMNA splicing GFP/RFP minigene ratio, 48 h; AID 1487; active = well fitted inhibition curve with a large enough effect in the signal ratio, with a control signal flat, not every such curve was filed as active; inconclusive = small, poorly fitted or top-dose-only effect, or effect the other way, or a change in a side signal; the % refers to the signal ratio; also: % is scaled to controls: 0 for no effect and ±100 for the full control effect
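Read-out is the ratio of GFP to DsRed2 object intensity, acquired by 488 nm laser-scanning cytometry on HeLa lamin A-EGFP minigene reporter cells. Compound incubation 48 hrs at 37 °C in Opti-MEM with 2% FBS; DMSO 0.5% final.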
ALDH1A1 block – blocks purified human ALDH1A1 activity; P00352; Purified ALDH1A1, NADH fluorescence, propionaldehyde substrate; Potency, µM (top dose mostly 75.3 µM), inactives show at the highest dose activity, negative = inhibition, usual class: inhibitors; 220,000 compounds, 7.3% hits; AID 1030;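 also: plate controls were no enzyme wells and a reference inhibitor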
Starred values were filed as active, the others as inactive; ? = inconclusive; · = no result given; [ ] = dose if it differs, or a comment. Unless noted, calls follow the shape of the dose curve; as a rule, active = well fitted inhibition curve with a large enough effect (not every such curve was filed as active); inconclusive = small, poorly fitted or top-dose-only effect, or another doubt; inactive = no such curve, though single readings can be large or run the other way. Potency is read from the fitted curve at half-maximal effect.

SMILES	HTT cytoprotect	JMJD2E inh	HPGD inh	HttQ103 aggreg	Lamin A splicing	ALDH1A1 block
Cc1cccn2c(CN(C)CC3CCCCO3)c(C(=O)N3CCCCC3)nc12 (stereo not given)	-14%	-2%	·	-8%	·	0.2µM*
COCCCNC(=O)c1ccc(C(=O)NCCCOC)cc1	-2%	-1%	-11%	12%	11%	20%
Cc1cc([N+](=O)[O-])c(C)cc1-c1ccc(/C=N/NC(=O)Cn2nnnc2N)o1	-44%	0%	·	9%	-5%[9.22 µM]	15µM*
Cc1ccccc1-n1c(SC/C(O)=C(\C#N)c2nc3ccccc3[nH]2)nnc1-c1ccncc1	1%	?	-24%	-5%	2%	?
CC(C)=CCc1c(O)cc(O)c2c1O[C@H](c1ccccc1)CC2=O	23%[1.9 µM]	2%	-4%	·	·	-7%
Cc1ccc(S(=O)(=O)N2c3ccccc3NC(=O)C2CC(=O)Nc2ccccc2)cc1 (stereo not given)	-10%[10 µM]	1%	-8%	23%	-2%	20µM*
O=C(CCCNC(=O)/C(=C/c1ccc(F)cc1)NC(=O)c1ccccc1)OCc1ccccc1	-2%[10 µM]	-3%	-14%	-28%	-4%	-6%
CCC(=O)N1CCc2cc(S(=O)(=O)NCCC(=O)N3CC=C(c4ccccc4)CC3)ccc21	-26%	-12%	-3%	?	?	?
O=C(/C=C/Sc1ccc(C(F)(F)F)cn1)c1ccccc1	-34%[10 µM]	-7%	·	13%[9.22 µM]	·	·
CCCn1c2ccc(F)cc2c2nnc(NN)nc21	-46%	-9%	·	-13%	?	4.5µM*
Cc1oc(C(=O)Nc2ccc(C(=O)O)cc2)cc1COc1ccccc1	-12%	-7%	20µM*	10%	?	-7%
CCN1CCN(C(=S)NC(C)c2ccccc2)CC1 (stereo not given)	12%[10 µM]	-1%	-12%	13%	-12%	19µM*
Nc1nnc(SC2CC(=O)N(c3ccccc3)C2=O)s1 (stereo not given)	-12%	-9%	32µM*	?	-2%	3.5µM*
CCOC(=O)C1=C(C)NC(=O)NC1c1ccc2c(c1)OCO2 (stereo not given)	-4%[1.9 µM]	-12%	-18%	22%	-2%	-32%
Cc1ccc2c(c1)C(=O)c1ccccc1CS2=O (stereo not given)	·	0%	-23%	3%	0%	2.5µM*
CCOc1cccc(/C(O)=C2/C(=O)C(=O)N(Cc3ccco3)C2c2ccncc2)c1 (stereo not given)	15%	5%	-13%	5%	5%	-13%
COc1ccc(CNC(=O)CN2C(=O)CSc3ccc(S(=O)(=O)N4CCC(C)CC4)cc32)cc1	·	·	·	·	-13%[46 µM]	·
Cc1ccc(N2CCN(C(=S)c3ccc(N(C)C)cc3)CC2)cc1	3%[10 µM]	-6%	25µM*	?	?	7.9µM*
Cc1ccc(NNS(=O)(=O)c2ccc(C)cc2)cc1	-34%	18µM*	4µM*	12%	8%	6.3µM*
O=C1C2C(C(=O)N1c1ccccc1)N1CCCN1C2c1ccccc1 (stereo not given)	-18%	1%	·	1%	19%[9.22 µM]	1%
Cc1ccc(NC(=S)NCC(C)CSc2ccc(Cl)cc2)cc1 (stereo not given)	-167%	2%	·	25µM*	?	?
C[C@H]1Cc2c(COc3ccccc3)nc3c(c2CO1)CN(S(=O)(=O)c1ccc(C#N)cc1)CC3	-38%[10 µM]	-1%[11.4 µM]	-2%	·	16%[9.22 µM]	6%[13.5 µM]
CCOC(=O)/C(C#N)=C/Nc1cc(F)ccc1C	-1%[10 µM]	0%	·	-16%[9.22 µM]	·	·
CC(O)/C=C/C1OC(=O)CC1Nc1ccc(C=O)cc1 (stereo not given)	-3%[10 µM]	-10%	·	-13%[9.22 µM]	·	0.45µM*
COc1ccc(C(C)=O)cc1COC(=O)Cc1n[nH]c(=O)c2ccccc12	-2%[10 µM]	9%	22µM*	1%	10%	?
SMILES	HTT cytoprotect	JMJD2E inh	HPGD inh	HttQ103 aggreg	Lamin A splicing	ALDH1A1 block
Nc1ncnc(Sc2ncccn2)c1[N+](=O)[O-]	21%[10 µM]	?	·	5µM*	?	-12%
c1cncc(CSc2ncnc3nc[nH]c23)c1	-19%[10 µM]	·	-3%	·	·	2%[13.5 µM]
O=C1CCC(=O)N1c1ccc(CSc2nc3ccccc3[nH]2)cc1	-28%	4%	-21%	-31%	?	14µM*
CC(C)CC(=O)c1c[nH]c(C(=O)NCC2CCCO2)c1 (stereo not given)	1%	10%	20µM*	13%	0%	?
COc1ccc(N(CC(=O)NCc2ccncc2)S(=O)(=O)c2ccc(C)c([N+](=O)[O-])c2)cc1	1%[10 µM]	-2%	·	-9%[9.22 µM]	·	·
Cc1ccc(CSc2nnc(-c3ccc(NS(=O)(=O)c4ccccc4)cc3)o2)cc1	29%[1.9 µM]	3%	-22%	-22%	?	12%
CCN(C(=O)COC(=O)c1cc([N+](=O)[O-])ccc1N1CCCCC1)C1CCS(=O)(=O)C1 (stereo not given)	-19%	-7%	·	-5%	·	14µM*
Cc1cccc(OCCOc2ccccc2C=C(C#N)C#N)c1	-14%[10 µM]	-16%	-5%	?	?	7.1µM*
Cn1nc([N+](=O)[O-])nc1Sc1nnc(-c2ccccc2)o1	17%	0%	-7%	?	?	?
COc1ccc(CN(C(=O)CNC(=O)c2ccco2)C(C(=O)NC2CCCC2)c2ccco2)cc1 (stereo not given)	8%	2%	-1%	1%	-1%	0.4µM*
O=C(CN1C(=O)C2CC=CCC2C1=O)NCc1cccs1 (stereo not given)	-14%	-7%	·	7%	2%[46 µM]	28µM*
Cc1ccc2[nH]c3c(N4CCc5ccccc5C4)ncnc3c2c1	-85%	?	-25%	3.5µM*	-2%	-9%
Cc1ccccc1CNC(=O)c1ccccc1C	-1%[10 µM]	2%	?	-5%	14%	0%
CCNC(=S)N1CCN(c2ccc([N+](=O)[O-])cc2)CC1	-2%	1%	-10%	1%	2%	3.2µM*
COc1cc2c(cc1OC)[C@@H]1C(=O)c3ccc4c(c3O[C@@H]1CO2)C=CC(C)(C)O4	-55%[1.9 µM]	-7%	-11%	·	·	-3%
NS(=O)(=O)c1ccc(NC(=S)NCc2cccc(Cl)c2)cc1	13%[10 µM]	-22%	·	5%	-13%	3%
COc1ccc(NCC(=O)n2c(C)c(C)c3ccccc32)cc1OC	6%[10 µM]	-4%	·	-2%[9.22 µM]	·	7.1µM*
CCO[C@H]1OC(C(=O)N2CCN(Cc3ccccc3)CC2)=C[C@@H](c2ccc(C(F)(F)F)cc2)[C@@H]1CCCO	-13%[10 µM]	2%	·	8%[9.22 µM]	·	4.5µM*
Cc1cccc(C)c1NC(=S)/C(=C(\[O-])c1cccs1)[n+]1ccccc1	7%[10 µM]	5%	-17%	-3%	-17%	-3%
CCOc1ccccc1NC(=O)Cn1cnc2onc(-c3ccc(F)cc3)c2c1=O	·	·	·	·	17%[46 µM]	·
CNc1ccccc1	1%	·	-10%	·	·	-20%
O=C(CSc1ccc(Cl)cc1)Nc1nnc(-c2cccc([N+](=O)[O-])c2)s1	·	-4%	-23%	0%	-9%	2.5µM*
